Assay outcomes as filed in PubChem.
Cycloheximide cs – counter-screen hit for Shiga toxin inhibitors, cycloheximide; cell reporter, cycloheximide protein synthesis inhibition counterscreen; max response, %; AID 2314; 300,000 tested, 12% active; in the data active means max response mostly above about 13%, no sharp cut-off; inactive means mostly below about 14%; further: read at 38.3 µM for the half of the compounds with a filed dose; 0% is about no effect
SARS PLpro yeast – inhibitors of SARS-CoV papain-like protease in yeast; S. cerevisiae expressing SARS-CoV PLpro, growth rescue; Potency, µM (doses to about 32.9 µM), inactives show at the top dose activity, positive = growth rescue, most hits filed as activators; 330,000 tested, 0.19% active; AID 485353; further: potency means the concentration at half of the fitted maximal effect; 0% is about no effect; nearly all actives have a fitted effect of over 55% in size
Shiga inhibitor – Shiga toxin inhibition; Vero cells, Shiga toxin protein synthesis inhibition reporter; inhibition, % at 38.7 µM; 290,000 tested, 9.2% active; AID 2315; in the data active means inhibition mostly above about 28%, no sharp cut-off; inactive means mostly below about 43%; further: 0% is about no effect
NS1 inh – influenza NS1 inhibition | AID 2326 | 270,000 tested, 0.4% active | Potency, µM (doses to about 46.1 µM), inactives show top-dose activity, positive = more growth; further: potency means the concentration at half of the fitted maximal effect; actives are rising curves; nearly all actives have a fitted effect of over 50% in size
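A cell-based growth assay was used: compounds that relieve NS1-induced slow growth of budding yeast raise OD600. Assay medium was yeast nitrogen base with ammonium sulphate and -URA supplement, pH 6.0, with 2% galactose.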
* marks the source's active call; other numbers are inactive results; ? = inconclusive; . = not tested or not shown. Sampled rows, rich in hits. Any-hit rate of the full collection: about 12%. Unless noted, the call rests on the fitted dose curve.

SMILES	Cycloheximide cs	SARS PLpro yeast	Shiga inhibitor	NS1 inh
COc1ccc(CNCC2COc3ccccc3O2)cc1 (stereo not given)	21.7*	0.4%	27.5	3.5%
COc1ccc(OC)c(/C=N/NC(=O)CNC(=O)c2ccc(S(=O)(=O)N3CCOCC3)cc2)c1	-1.0	-4.6%	11.2	-0.5%
Cc1ccc(C(=O)Nc2nccs2)cc1	36.6*	-3.5%	115.9*	-11.2%
CCCN(CC(=O)Nc1ccc(F)c(F)c1F)C(=O)CCc1nc2ccccc2c(=O)[nH]1	.	-3.3%	.	.
OCCn1c(-c2ccc3c(c2)OCO3)csc1=Nc1ccccc1	37.0*	-6.3%	45.9*	-48.0%
O=c1c2c3c(sc2nc(NCCO)n1CCc1ccccc1)CCCCC3	10.4	-37.2%	-14.8	3.0%
Cc1ccc(-c2nc(Nc3cccc(O)c3)c3ccccc3n2)cc1	2.4	-6.1%	32.8	-34.0%
Cc1nc(NC(=O)c2ccccc2)sc1-c1csc(NCc2ccco2)n1	15.9	-4.1%	38.1	?
Cc1ccccc1Nc1nnc(SCC(=O)NC(=O)Nc2ccc3c(c2)OCCO3)s1	62.5*	-12.3%	50.3*	15.0%
O=C(OCc1nnc(-c2ccccc2)o1)c1cc(=O)c2ccccc2o1	26.0*	5.8%	36.1	-15.9%
Cc1ccc(OCc2cnc(Cl)s2)c(C)c1	36.4*	-0.4%	146.3*	0.0%
COc1ccc(NC(=O)c2cc(S(=O)(=O)N3CCCC3)cn2C)cc1Cl	-0.6	-15.5%	4.4	14.0%
Cc1ccc(C)c2sc(NC(=O)c3ccc(N4C(=O)CCC4=O)cc3)nc12	-1.7	-6.4%	-10.9	13.4%
O=C(Nc1ccccc1Cl)Oc1ccc(-c2ccccc2)cc1	18.1*	-3.0%	35.6	-7.4%
Cc1ccc(O)c(NC(=O)c2noc3c2CCCCC3)c1	42.2*	-9.1%	184.6*	.
COc1c(Cl)cc(Cl)cc1C(=O)Nc1ccc(CN2CCOCC2)cc1	2.8	-3.9%	-1.3	-7.8%
Nc1nc(-c2nc3ccccc3[nH]2)cs1	33.4*	-5.0%	70.0*	-3.1%
CN1CCN(C(=S)NC(=O)/C=C/c2ccccc2)CC1	18.8	15.2%	32.6	4.5%
O=C1c2ccccc2C(=O)c2c1cccc2-n1nnc2ccccc21	-4.2	-0.7%	-6.4	-2.1%
COc1ccc(CCNc2cc(=O)[nH]c(N)n2)cc1	-1.2	5.1%	-10.3	?
CCCOC(=O)/C(=C\C=C\c1ccccc1)NC(=O)c1ccccc1	16.2*	-1.6%	15.4	-7.6%
CS(=O)(=O)NN1C(=O)c2ccccc2NC1c1cc2ccccc2nc1Cl (stereo not given)	15.6*	-9.3%	-8.4	9.6%
O=C(NN=C1CCCC1)c1ccc(O)cc1O	37.7*	-3.9%	124.4*	21.4%
COc1cc(COC(=O)Oc2ccc(CNC(C)=O)cc2OC)c([N+](=O)[O-])cc1OC	.	-6.5%	.	.
CCc1ccccc1NC(=O)c1ccc2nc(N3CCOCC3)sc2c1	-0.2	5.7%	-0.8	-11.8%
SMILES	Cycloheximide cs	SARS PLpro yeast	Shiga inhibitor	NS1 inh
N#C/C(=N\Nc1ccc(F)cc1)C(=N)N1CCCCCC1	26.8*	4.2%	58.1*	.
CCN(CC)CC(=O)Nc1c(C)cc(C(C)(C)C)cc1C	32.0*	-2.3%	39.6*	1.4%
CCC(=O)N1CCN(c2nc(-c3ccc(Cl)cc3)cs2)CC1	35.4*	-32.7%	62.5*	3.8%
CCN(CCn1cccn1)C(=O)CCc1nnc(-c2ccccc2)o1	36.6*	0.4%	57.2*	3.5%
O=C(NCc1cccs1)C(=O)c1cn(CC(=O)N2CCOCC2)c2ccccc12	-4.7	-0.1%	13.4	.
COCCNC(=O)Cc1c(C)c2c(cc(C)c3c(C(C)(C)C)coc32)oc1=O	0.9	0.3%	20.7	7.3%
CCOC(=O)c1oc2ccc(S(=O)(=O)Nc3ccc4c(c3)n(C)c(=O)n4C)cc2c1C	-1.4	-3.0%	-1.5	-69.6%
CNc1oc(-c2cccc3ccccc23)nc1C#N	5.1	-2.2%	63.7	-15.5%
CCn1c(SCc2nc3ccccc3s2)nnc1-c1cccs1	58.6*	?	58.6*	-12.4%
O=C(c1ccc(Br)s1)N1CCc2ccccc2C1	49.3*	?	151.5*	-37.3%
Cc1csc(NC(=O)CCCc2cccs2)n1	46.4*	2.6%	48.1*	.
O=C(Nc1ccc(F)c(Cl)c1)c1cccnc1	13.7*	5.7%	7.0	-14.7%
CN1C(=O)N(CC(=O)Nc2nccs2)C(=O)C12CCCCC2	.	0.2%	.	.
COc1ccc(-c2cc(C(=O)N3CCN(C(c4ccccc4)c4ccccc4)CC3)no2)cc1	5.9	-7.6%	14.1	?
CCN(CC(=O)NCc1ccc(Cl)cc1)C(=O)CCOc1ccc(C)cc1	.	-2.6%	.	.
Cc1ccc(NC(=O)C/C(N)=N/OC(=O)Nc2cccc(C)c2)cc1	.	-5.3%	.	.
COc1ccccc1N1CCN(C(=S)NC(=O)/C=C/c2ccccc2)CC1	12.2	-0.2%	30.5	-2.4%
CCOC(=O)C1=NN(C(=O)c2cccc(Br)c2)C(O)(C(C)(C)C)C1 (stereo not given)	19.5*	-0.1%	73.7*	-10.9%
